Drawing on PubChem BioAssay, this text covers z-score for 14 molecules.

The structures appear in SMILES notation. Active and inactive are the calls of the source.

A short description of test [1]: A549 cell viability effects, profiling panel, calcein-AM fluorescence, 48 h, basal (AID 1162). The note with it: higher = more signal.
Test [2] is described as follows: adipocyte viability effects, profiling panel, cell-based, 3T3-L1 adipocytes, calcein-AM fluorescence, 48 h, basal (AID 1163). The note with it: 3T3-L1 adipocytes viability, higher = more signal.
A short description of test [3]: HepG2 cell viability effects, profiling panel, calcein-AM fluorescence, 48 h, basal (AID 1164). As to conditions: higher = more signal.
The nature of test [4]: MM1S cell viability effects, profiling panel, calcein-AM fluorescence, 48 h, basal (AID 1165).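 Note: viability of MM1S multiple myeloma cells under basal unstimulated conditions.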 The note with it: higher = more signal.
Test [5] is described as follows: basal RPMI8226 viability, no added stimulus, profiling panel, cell-based, calcein-AM fluorescence, 48 h, PK04 Diversity Set (AID 1166).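 Note: cells grown under basal conditions without added stimulus.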 As to conditions: RPMI8226 myeloma viability, higher = more signal.
Test [6] in a line: basal HepG2 mitochondrial membrane potential changes, profiling panel, cell-based, JC-1 fluorescence, 24 h, 100 nL compound (AID 1167). As to conditions: higher = more signal.
The nature of test [7]: basal 3T3-L1 adipocyte mitochondrial potential changes, profiling panel, cell-based, JC-1 fluorescence, 3T3-L1 adipocytes, 24 h, 100 nL compound (AID 1168). As to conditions: JC-1 mitochondrial fluorescence, higher = more signal, called active from +8 up or from −8 down.
Test [8] can be described thus: basal RPMI8226 mitochondrial membrane potential changes, profiling panel, cell-based, JC-1 fluorescence, 24 h, 100 nL compound (AID 1169). The note with it: RPMI8226 myeloma, JC-1 mitochondrial potential fluorescence, higher = more signal.
The nature of test [9]: basal MM1S mitochondrial membrane potential changes, profiling panel, cell-based, JC-1 fluorescence, 24 h, 100 nL compound (AID 1170). As to conditions: higher = more signal.
Test [10] in a line: A549 lung cancer cell viability effects, profiling panel, resazurin fluorescence, 24 h, PK04 Diversity Set (AID 1171). The note with it: higher = more signal, called active from +8 up or from −8 down. (In general: The colour change of resazurin is a common sign of viable cells or microbes.)
Note: test concentration not given here.

For `COc1ccc(O[C@H]2C=C[C@@H](c3ccccc3)O[C@@H]2COC(=O)CCC(C)=NO[C@@H](C)c2cc(-c3c(C)cc(C)cc3C)no2)cc1`, the z-score was -0.845 in [1]; 0.0504 in test [2]; 0.033 in [3]; 0.0731 in test [4]; -0.644 in [5]; 0.48 in test [6]. Besides, the z-score in [7] was -1.34 (inactive); in [8], 0.129; in test [9], -0.424; in test [10], 1.8 (inactive).

As to `CCOC(=O)C[C@H]1[C@H](OC(=O)c2cc3ccccc3oc2=O)[C@@H](NC(=O)c2ccc3ccccc3n2)c2cc(OCCCO)ccc2N1C(=O)c1ccccc1`, the z-score in [1] was 0.321; in test [2], 2.22; in test [3], 0.11; in [4] it was 0.204; in [5], -0.785; in [6], -0.187. The z-score in test [7] is -0.408 (inactive); in test [8], -0.264; in test [9] it was -0.0996; in test [10], -0.881 (inactive).

Regarding `COc1ccc(O[C@H]2C=C[C@@H](c3ccccc3)O[C@@H]2COC(=O)N2CCCCC2)cc1`, the z-score in [1] is -0.0152; in test [2], -0.303; in test [3] it was 0.0678; in test [4], -0.979; in test [5] it was -1.22; in test [6], 1.23. Further, the z-score was -0.0796 (inactive) in test [7], -0.358 in test [8], 0.125 in test [9] and 1.57 (inactive) in test [10].

Consider `COCCCNC(=O)[C@]1(Cc2ccccc2)N=C(c2ccc(OCCCO)cc2)O[C@@H]1c1ccccc1`, for which the z-score in [1] is -0.2; in test [2] it was 0.346; in test [3], 0.0484; in test [4], -2.27; in test [5], -0.701; in test [6], -0.175. Moreover, the z-score in test [7] is 0.492 (inactive); in test [8], -0.286; in [9] it was -0.498; in test [10] it was 2.67 (inactive).

Turning to `CO[C@@H]1COC(=O)CC=C[C@@H](C)[C@@H]2C=C[C@H](O)[C@@H](COC(=O)CCC[C@H]1C)O2`, the z-score is 0.438 in test [1]; -0.717 in test [2]; -0.101 in [3]; -0.567 in test [4]; 0.403 in test [5]; -0.016 in test [6]. Also, the z-score in test [7] was -0.546 (inactive); in [8], -0.347; in [9], -1.23; in test [10] it was -0.165 (inactive).

Turning to `CC(C)N1CC=CC23O[C@@H]4C=CCCOC(=O)C4[C@H]2C(=O)N(CCCCCCO)[C@@H]3C1=O` (stereo not given in full), the z-score in test [1] was 0.647; in test [2] it was -0.505; in [3], 0.677; in [4], 0.585; in test [5], 0.788; in test [6], 0.614. Further, the z-score in test [7] is 0.294 (inactive); in test [8], 0.936; in test [9], -0.768; in [10], 0.711 (inactive).

In the case of `CCN(CC)c1ccc(N2CC=CC34O[C@@H]5/C=C\CCC(C)OC(=O)C5[C@H]3C(=O)N(CCCO)[C@@H]4C2=O)cc1` (stereo not given in full), the z-score in test [1] is 0.28; in [2], 0.782; in test [3], 0.109; in test [4], 1.09; in test [5] it was 0.264; in test [6], -0.356. Moreover, the z-score in [7] was 0.0214 (inactive); in test [8], -0.245; in test [9], 1.18; in test [10], -0.38 (inactive).

Consider `COC(=O)[C@H](C)NC(=O)CCC1CC(OC(=O)NCCc2ccc(F)cc2)CC2(CCCC(COC(=O)NCC(c3ccccc3)c3ccccc3)O2)O1` (stereo not given in full), for which the z-score in test [1] was -0.0262; in test [2], -1; in [3], -0.972; in [4] it was -3.44; in [5], -3.43; in test [6], -0.727. The z-score was 1.18 (inactive) in test [7], -0.379 in [8], -1.37 in test [9] and 3.22 (inactive) in [10].

Consider `CCN1C(=O)[C@H]2[C@H]3[C@H](O)[C@H](O)CC(=NOC[C@@H](C)[C@H](OCc4ccccc4)C(C)C)[C@@H]3CC[C@H]2C1=O`, for which the z-score was -0.0364 in [1]; 0.387 in test [2]; -0.755 in [3]; -1.76 in test [4]; -1.24 in test [5]; -1.39 in test [6]. Besides, the z-score in [7] was -2.19 (inactive); in test [8], -0.279; in [9], -0.187; in test [10] it was -0.295 (inactive).

Regarding `CCCC=C(CCC)[C@@H](NC(=O)c1ccc(-c2ccccc2)cc1)c1ccc(C(=O)OC)cc1`, the z-score was -1.34 in [1]; -1.51 in test [2]; -0.166 in test [3]; -0.116 in [4]; -1.62 in [5]; -3.18 in [6]. Moreover, the z-score in test [7] was 0.393 (inactive); in test [8], -0.834; in test [9], -1.29; in [10], 0.747 (inactive).

`O=C1[C@H]2[C@H]3[C@H](O)[C@H](O)CC(=NO[C@@H]4O[C@H](CO)[C@@H](O)[C@H](O)[C@H]4O)[C@@H]3CC[C@H]2C(=O)N1Cc1ccccc1`: the z-score in [1] was 0.255; in test [2], -0.612; in test [3], -0.379; in test [4], -0.176; in test [5] it was 1.03; in test [6], 0.981. The z-score in test [7] is -0.173 (inactive); in test [8], -0.61; in test [9], -1.98; in test [10] it was 0.222 (inactive).

As to `Cc1ccc(S[C@]2(C(=O)NCC(F)(F)F)CC(=O)N(Cc3ccccc3Cl)[C@@H]2c2ccc(CO)cc2I)cc1`, the z-score in [1] was -1.08; in test [2], -0.798; in [3], 0.995; in test [4], -2.24; in test [5] it was -2.67; in test [6] it was 0.627. In addition, the z-score was -0.541 (inactive) in test [7], -0.566 in [8], -1.18 in test [9] and 0.318 (inactive) in test [10].

`CCOC(=O)[C@H](Cc1ccccc1)NC(=O)CCC1CC(OC(=O)NCCc2ccc(F)cc2)CC2(CCCC(COC(=O)NCC(c3ccccc3)c3ccccc3)O2)O1` (stereo not given in full): the z-score in test [1] is 0.241; in test [2], -0.351; in [3], -1.03; in test [4], -3.42; in test [5] it was -3.75; in test [6], 0.368. In addition, the z-score in test [7] was -0.88 (inactive); in test [8] it was -1; in test [9], -2.12; in [10], 0.919 (inactive).

Take `COCCOC(=O)N1C(=O)[C@@]2(c3cc(C#Cc4ccc(OC)cc4)ccc31)[C@H](c1ccc(O)cc1)N1[C@H](c3ccccc3)[C@H](c3ccccc3)OC(=O)[C@H]1[C@@H]2C(N)=O`: the z-score in test [1] was -0.64; in test [2], 0.38; in test [3], -0.531; in test [4], -2.08; in [5] it was -3.7; in test [6], -1.74. The z-score was 0.563 (inactive) in test [7], -0.896 in [8], -0.721 in test [9] and -1.51 (inactive) in [10].
